Source: PubChem (Johns Hopkins Ion Channel Center)
In the library only some 3.5% were active in any assay of this set; here they are far more common.
Kir21 block – blocks the mouse Kir2.1 inward-rectifier potassium channel; P35561; HEK293-Kir2.1, FluxOR thallium flux fluorescence; stronger effect = lower value; B-score at 10 µM; 0.85% of 310,000 active; AID 1672;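 active = fluorescence ratio B-score at or below minus 3 SD of library scores, with starting-brightness B-score within 2 SD, cut at about -4.2 in these data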;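 also: channel flux triggered by added potassium and thallium sulfate stimulus; B-score of peak minus minimum fluorescence over baseline after thallium stimulus; more negative B-score means stronger Kir2.1 block with less thallium influx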
ANO1 block – inhibitors of mouse TMEM16A calcium-activated chloride channel; Q8BHY3; HEK293 TMEM16A/YFP iodide influx fluorescence, ionomycin; normalized B-score (activity score, 25-100; higher = stronger inhibition) at 10 µM; 1.2% of 310,000 active; AID 588511;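 active = ratio plate-corrected score three or more library SD toward inhibition, starting fluorescence score within five deviations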;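 also: score derived from kinetic fluorescence span divided by baseline fluorescence per well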
TMEM16A act – mouse TMEM16A channel activation, primary screen | B-score at 10 µM | HEK293 TMEM16A/YFP-H148Q/I152L, iodide quench fluorescence; stronger effect = lower value | Q8BHY3 | 0.3% of 340,000 active;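 active = fluorescence-ratio B-score plate-corrected deviation score at least 3 library SD below zero, with starting fluorescence score within 5 deviations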;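 also: channel opened by trigger with iodide after compound preincubation; score built on the fluorescence ratio of max minus min over baseline; more negative score means more quench and so TMEM16A activation or potentiation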
KCNK3 inh – human KCNK3 channel inhibition, primary screen | B-score at 10 µM | CHO-KCNK3 thallium flux, FluxOR fluorescence; stronger effect = lower value | AID 602410 | O14649 | 0.84% of 340,000 active;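 active = B-score under library mean minus 4 SD, starting fluorescence ratio at most library mean plus 5 SD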;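 also: more negative B-score means stronger inhibition of thallium flux through KCNK3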
Target sequence (O14649 whole entry, looked up): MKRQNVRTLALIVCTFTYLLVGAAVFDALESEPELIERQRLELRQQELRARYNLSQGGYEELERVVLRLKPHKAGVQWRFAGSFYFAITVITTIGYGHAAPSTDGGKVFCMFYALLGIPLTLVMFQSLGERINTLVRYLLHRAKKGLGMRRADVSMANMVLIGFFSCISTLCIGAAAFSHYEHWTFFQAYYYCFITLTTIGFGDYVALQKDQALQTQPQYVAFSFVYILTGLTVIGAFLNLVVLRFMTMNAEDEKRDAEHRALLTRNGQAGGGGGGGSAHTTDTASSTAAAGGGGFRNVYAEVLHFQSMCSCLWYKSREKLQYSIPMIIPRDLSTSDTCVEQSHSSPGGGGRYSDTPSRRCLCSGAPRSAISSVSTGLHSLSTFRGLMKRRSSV
KCNK9 block – human KCNK9 channel inhibition | Q9NPC2 | HEK293 KCNK9, FluxOR thallium flux fluorescence; stronger effect = lower value | B-score at 10 µM | 1.2% of 310,000 active | AID 488922;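 active = ratio B-score over 3 SD below the library mean, with starting fluorescence within 5 SD of its mean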;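 also: negative B-score means less thallium flux so channel inhibition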
KCNK3 inh conf – confirmation of human KCNK3 two-pore domain potassium channel inhibitors | ratio percent of control, % at 10 µM | shares compounds with KCNK3 inh | AID 651638 | CHO-KCNK3 thallium flux, FluxOR fluorescence; 0% buffer, 100% carvedilol maximal block | 99% of 2,400 active;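 active = ratio percent of control, averaged over triplicates, above buffer control mean plus 5 SD, cut at about 64% in these data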;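 also: ratio is the fluorescence rise from min to max over baseline after thallium stimulus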
KCNK3 uninduced – activity in cells without induced KCNK3 expression | shares compounds with KCNK3 inh | non-induced KCNK3 parental cells, FluxOR thallium flux; stronger effect = lower value | thallium flux ratio (lower = more inhibition) at 10 µM | 40% of 2,400 active | AID 651747;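 active = thallium flux ratio, averaged over three wells, more than 5 SD below the buffer control mean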;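 also: host cells are CHO cells without KCNK3 induction; ratio is peak minus trough fluorescence over baseline then normalized to buffer controls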
* hit, by the source's call; i = inactive; . = no result shown.

SMILES	Kir21 block	ANO1 block	TMEM16A act	KCNK3 inh	KCNK9 block	KCNK3 inh conf	KCNK3 uninduced
CCSc1nc2c(c(-c3ccc(C)o3)c1C#N)CCCC2	-1.65	i	i	-8.8*	-6.69*	95.7*	i
CC(C)S(=O)(=O)N1CCCC(C(=O)c2cccc(Cl)c2)C1 (stereo not drawn)	-1.14	i	i	i	i	.	.
O=C1NC(=O)/C(=C/c2cccc3ccccc23)S1	2.28	i	i	i	i	.	.
COC(=O)N/N=C/c1cc(N=Nc2ccccc2)ccc1O	0.58	i	i	-10.7*	-7.17*	108.7*	0.153*
O=C1c2ccccc2C(Nc2ccc(F)c(Cl)c2)N1Cc1ccco1 (stereo not drawn)	-1.78	i	-22.4*	-8.71*	i	97.7*	i
COc1cccc(Oc2ccc(C(F)(F)F)cc2NC(=O)CCc2nc3ccccc3c(=O)[nH]2)c1	0.92	i	i	i	-7*	96.7*	i
CC(=O)OC(COc1cccc(C)c1)Cn1cnc2ccccc21 (stereo not drawn)	-1.54	i	i	-9.42*	i	126.0*	0.159*
Cn1c(=O)c(=O)n(C)c2cc(S(=O)(=O)N3CCN(c4cccc(C(F)(F)F)c4)CC3)ccc21	0.42	i	i	i	i	.	.
O=C(Nc1cccc(-n2cnnn2)c1)c1ccncc1	-0.04	i	i	i	i	.	.
COc1ccc(C(=O)C2CCCN(Cc3c(F)ccc(F)c3F)C2)c(OC)c1 (stereo not drawn)	-2.07	i	i	i	i	.	.
CN(C)S(=O)(=O)c1cc(NC(=O)CSc2nn(-c3ccc(Cl)cc3)c(=S)s2)ccc1Cl	-0.07	i	i	i	i	.	.
C/C(CC(=O)Nc1cccc(Br)c1)=N\NC(=O)c1ccc(O)cc1O	-0.76	i	i	i	i	.	.
Cc1cn(CC(=O)NCC(C)c2ccccc2)c(=O)[nH]c1=O (stereo not drawn)	.	.	.	i	.	.	.
O=[N+]([O-])c1cc([N+](=O)[O-])c(Oc2cccc(Cl)c2Cl)cc1NN1CCCCC1	0.1	i	i	i	i	.	.
COc1cccc(CN2CC(C(=O)NC3CCCCCC3)CCC2=O)c1 (stereo not drawn)	1.27	i	i	i	i	.	.
CCCSc1nc(NCc2ccco2)c2c3c(sc2n1)COC(C)(C)C3	0.41	i	i	-9.56*	i	108.0*	i
COc1ccc(C2Nc3ccccc3C(=O)N2c2ccc(C)cc2)cc1Cn1cc([N+](=O)[O-])cn1 (stereo not drawn)	1.96	i	i	-8.77*	i	104.7*	i
CC1=C(C(=O)N2CCCC(N3CCN(c4ccccc4F)CC3)C2)OCCO1 (stereo not drawn)	0.04	i	i	i	i	.	.
Cc1ccc2cc(C#N)c(NCCNC(=O)C3CC3)nc2c1C	-0.88	i	i	i	i	.	.
COc1ccccc1NS(=O)(=O)c1cccc(NC(=O)c2sc3ccccc3c2Cl)c1	0.85	i	i	-9.12*	i	95.7*	i
C(=N\Nc1nc(-c2ccccc2)cs1)/c1ccncc1	-0.89	i	i	i	i	.	.
Cc1cc2[nH]c3c4ccccc4nc(C)c3c2cc1C	.	.	i	i	.	.	.
C[C@@H]1CN(S(=O)C(C)(C)C)[C@@H](CCO)/C1=C\CCO (stereo partly drawn)	.	.	.	i	.	.	.
c1ccc(COc2ccc(OCCCCN3CCCC3)cc2)cc1	-0.41	i	i	i	i	.	.
COc1ccc(CNc2nc(-c3ccccc3)nc3ccccc23)cc1OC	0.65	i	i	-16.6*	i	114.0*	0.136*
SMILES	Kir21 block	ANO1 block	TMEM16A act	KCNK3 inh	KCNK9 block	KCNK3 inh conf	KCNK3 uninduced
CCOc1cccc(C(=O)Nc2cccc(NC(=O)c3ccco3)c2)c1	2.07	i	i	-11.9*	-6.83*	76.0*	i
COc1ccc(C2Nc3ccccc3C(=O)N2c2ccc(C)cc2)cc1Cn1nnc2ccccc21 (stereo not drawn)	-1.06	i	i	-8.8*	i	111.0*	0.156*
COc1ccc(N2CCN(c3ncnc4scc(-c5ccc(F)cc5)c34)CC2)cc1	0.28	i	i	-11*	i	110.0*	i
CCOC(=O)c1ccc(-c2ccc3c(c2)CCC3)nc1C	-0.44	i	i	i	i	.	.
COc1ccc(C(NCC(=O)NC(C)c2ccc(Cl)cc2)c2ccccc2)cc1 (stereo not drawn)	0.01	i	.	-9.49*	i	126.0*	0.118*
COc1cccc(CN2CCNC(=O)C2CC(=O)N(C)CCC2CCOCC2)c1OC (stereo not drawn)	0	i	i	i	i	.	.
COc1ccc(CN2C(=O)c3cccc4cccc2c34)cc1F	-0.16	i	i	-9.34*	i	90.3*	i
Fc1ccc(/C=C2\CCCC3=C2Nc2ncnn2C3c2ccc(F)cc2)cc1 (stereo not drawn)	-0.77	i	i	-9.56*	i	114.3*	0.135*
O=C(Nc1cccc(-n2cnnn2)c1)c1cccs1	-0.55	i	i	-10.5*	i	79.3*	i
c1ccc(-c2nc(CSc3n[nH]c(-c4cccs4)n3)cs2)cc1	0.66	i	i	i	i	.	.
CCCCn1c(N)c(N(C(=O)CSc2nnnn2-c2ccccc2C)C2CCCC2)c(=O)[nH]c1=O	.	.	i	i	.	.	.
COc1ccc(Nc2nnc(-c3ccc(O)cc3)c3ccccc23)cc1	-0.02	i	i	-8.93*	i	97.7*	i
N#CCC(=O)c1ccccc1Oc1ccc(Cl)cc1	-0.1	i	i	i	i	.	.
CCCC/C=C/C(NC(=O)c1ccc(-c2ccccc2)cc1)c1ccccc1 (stereo not drawn)	-0.25	i	i	i	i	.	.
CC(=O)c1ccc(S(=O)(=O)N2CCN(C(=O)CSc3ccc(C)c(C)c3)CC2)cc1	-0.43	i	i	i	i	.	.
COc1cccc(OCC(O)CN2CCC(CN3C(=O)c4cccc5cccc(c45)C3=O)CC2)c1 (stereo not drawn)	-1.47	i	i	i	i	.	.
CCOc1ccc(CCNC(=O)c2ccc3c(=O)[nH]c4c(C(=O)NC(C)C)sc(=S)n4c3c2)cc1	0.86	i	i	-8.97*	i	108.3*	i
COCn1c(COc2ccc3ccccc3c2)nc2ccccc21	-0.02	i	i	-8.77*	i	94.7*	i
COc1ccc(OC)c(-c2csc(NC(=O)c3ccccc3F)n2)c1	-0.54	i	i	i	i	.	.
Cc1cccc(-c2cc3nc4c(c(N5CCCC(O)C5)n3n2)CCC4)c1 (stereo not drawn)	-0.02	i	i	-10.1*	i	102.7*	i
Cc1nnc(SCC(=O)NCCC2=CCCCC2)[nH]c1=O	.	.	i	i	.	.	.
